An excerpt weighted towards active compounds, which were near 10% of everything screened.
VDR inh – blocks the human vitamin D receptor; VDR-SRC2-3 peptide fluorescence polarization, 2 h; Potency, µM, for the others: max response, negative = inhibition, hits mostly inhibitors; actives 0.93% (n = 400,000); AID 504847; also: potency is read from the fitted curve at half-maximal effect
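The screen uses fluorescence polarization to detect compounds that interfere with recruitment of the SRC2-3 coactivator peptide to VDR; plates are read after 2 h at room temperature.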
G9a inh – inhibitors of human histone lysine methyltransferase G9a; Q96KQ7; G9a H3K9 monomethylation, AlphaScreen, 2 h; Potency, µM (series often up to 102 µM), for inactives: top-dose activity, negative = inhibition, actives largely listed as inhibitors; actives 8.8% (n = 350,000); also: potency is read from the fitted curve at half-maximal effect; nearly all actives have a fitted effect of over 75% in size
Target sequence (Q96KQ7 913-1193 limits assumed): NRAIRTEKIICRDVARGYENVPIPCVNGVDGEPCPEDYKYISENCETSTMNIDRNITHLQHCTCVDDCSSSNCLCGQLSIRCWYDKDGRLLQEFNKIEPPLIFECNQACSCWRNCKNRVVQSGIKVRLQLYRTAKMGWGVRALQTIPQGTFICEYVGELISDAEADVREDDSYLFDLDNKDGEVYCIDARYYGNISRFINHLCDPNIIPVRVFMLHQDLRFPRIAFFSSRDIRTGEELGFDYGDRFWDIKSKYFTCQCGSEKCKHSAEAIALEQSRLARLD
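Quantitative HTS format: methyltransferase activity on a biotin-tagged H3K9 peptide is measured by AlphaScreen, using a rabbit anti-monomethyl-H3K9 antibody with streptavidin donor and anti-IgG acceptor beads. Final levels are 20 nM enzyme, 500 nM peptide, 20 uM SAM; 2 h RT.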
Sfp inh – inhibitors of Bacillus subtilis Sfp phosphopantetheinyl transferase | Q9F4F7 | Biochemical Sfp PPTase activity, qHTS | Potency, µM, for the others: largest response in the series, negative = inhibition, most hits filed as inhibitors | actives 3.5% (n = 310,000);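 also: the enzyme is Sfp with the accession as filed and its product quenches rhodamine fluorescence; potency is read from the fitted curve at half-maximal effect; 0% = enzyme reaction without inhibitor and -100% = no enzyme wells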
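Compounds were incubated with enzyme (final 15 nM) for 15 min at room temperature before substrate addition started the reaction. Fluorescence at 525 nm excitation, 598 nm emission was recorded immediately and after 30 minutes.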
MmCpn inh – inhibitors of Methanococcus maripaludis chaperonin TRiC (MmCpn). purified Mm-Cpn ATPase, ADP Transcreener TR-FRET. Potency, µM (highest dose often 76.9 µM), without a hit: at the top dose activity, negative = inhibition, most hits filed as inhibitors. actives 0.031% (n = 330,000); also: potency is read from the fitted curve at half-maximal effect; nearly all actives have a fitted effect of over 80% in size
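Reaction buffer contained 30 mM Tris pH 7.4, 100 mM KCl, 5 mM MgCl2 and 1 mM DTT. Mm-CPN (25 nM final) hydrolysed 10 uM ATP over 30 min at 37°C; ADP was read by HTRF.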
CCT modulator – changes cytosolic chaperonin activity; actives 0.3% (n = 360,000); purified chaperonin ATPase assay, HTRF ADP detection, 30 min; activity change, % (test concentration not listed), hits read low; in the data active = activity change below about -30%
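First, chaperonin was dispensed at 40 nM or 20 nM final depending on batch activity. Next, compounds were pinned at 76 uM and ATP added at 10 uM. After 30 min at 37 °C, ADP detection reagents ran 30 min at ambient temperature.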
PLK1 PBD inh – inhibitors of human PLK1 polo-box domain binding; P53350; Plk1 PBD binding of FITC phosphopeptide, fluorescence polarization; Potency, µM, for inactives: max response, negative = inhibition, actives largely listed as inhibitors; actives 2.8% (n = 360,000); also: potency is read from the fitted curve at half-maximal effect; series mostly up to about 57 µM; nearly all actives have a fitted effect of over 65% in size
The depositor's hits bear a star; ? = inconclusive; . = no result shown; ! = not confirmed by another sample; [ ] = dose if it differs, or a comment. Unless noted, calls follow the shape of the dose curve; as a rule, active = well fitted curve in the direction sought with a large enough effect; inconclusive = small, poorly fitted or top-dose-only effect, or another doubt; inactive = no such curve, though single readings can be large; an effect the other way counts as inactive or inconclusive. Unless noted, % is scaled to controls: 0 for no effect and ±100 for the full control effect.

SMILES	VDR inh	G9a inh	Sfp inh	MmCpn inh	CCT modulator	PLK1 PBD inh
O=C(O)c1ccccc1S	.	40µM*	?	-1%	.	.
Cc1ccc(N2C(=O)NC(=O)C(CCc3ccccn3)(Cc3ccc(F)cc3)C2=O)cc1 (configuration not stated)	10%	-1%	15%	2%	-2	-2%
C=C1C/C(=C\C)C(=O)O[C@@H]2CCN3CC=C(COC(=O)[C@@]1(C)O)[C@H]23	14%	22%[21.5 µM]	14%	.	.	.
CN1c2cc(O)c(N=NC(N)=O)cc2CC1S(=O)(=O)O (configuration not stated)	-7%	?	-26%	.	.	.
CC1CCCCC1n1c(-c2cccnc2)n[nH]c1=S (configuration not stated)	2%	14µM*	8%	-2%	2	-4%
COC1CC(=C(c2cccs2)c2cccs2)C[N+](C)(C)C1 (configuration not stated)	-16%	-9%[12.7 µM]	20%	.	.	.
CSc1ccc(CN2CCN(C(=O)COc3cccc(C)c3)CC2)cc1	13%	10µM*	71µM*	-3%	-2	-9%
COC1=CC(=O)O[C@H](/C=C/c2ccc3c(c2)OCO3)C1	5%	.	18%	.	.	.
O=C(O)/C=C/CO	4%	22%[59 µM]	17%	.	.	.
CC(=O)Oc1c2c(c(CC=C(C)C)c3c1C(=O)C1=CC4CC5C(C)(C)OC(C/C=C(\C)C(=O)O)(C4=O)[C@]15O3)OC(C)(CCC=C(C)C)C=C2 (some centres not stated)	1.3µM*	.	25µM*	.	.	.
COc1cc(N2CCOCC2)ccc1/C=C1\C(=O)NC(=O)N(Cc2cccs2)C1=O	-22%	32µM*	1%	-1%	1	?
CCc1nc(CNC(=O)c2cc(OC)c(OC)c(OC)c2)no1	2%	?	12%	2%	0	-9%
Cc1ccccc1-n1c(C)cc(/C=C2/C(=O)NC(=O)N(Cc3ccco3)C2=O)c1C	-5%	?	-5%	0%	-2	-21%
O=C1OC(=O)C2C3CCC(O3)C12 (configuration not stated)	1%	-2%[59 µM]	-23%	1%	.	.
CCOC(=O)CC(NC(=O)C(Cc1ccc(N(CCCl)CCCl)cc1)NC(C)=O)C(=O)OCC (configuration not stated)	?	.	79µM*	1%	2	6µM*
Cc1ccc(OCC(=O)NCCN2CCN(C(=O)COc3ccc(C)cc3)CC2)cc1	3%	-6%[59 µM]	14%	-1%	2	-6%
O=C1NC(=O)C(=Cc2ccc(OCCOc3ccc([N+](=O)[O-])cc3)cc2)C(=O)N1	50µM*	22µM*	50µM*	-2%	-2	2.7µM*
COC(=O)[C@]1(C)CC[C@@]2(C)CC[C@@]3(C)C4=CC=C5C(=CC(=O)C(O)=C5C)[C@@]4(C)CC[C@@]3(C)C2C1 (some centres not stated)	3.2µM*	?	-85%	.	.	.
CCOC(=O)[C@]12Cc3cc(Cl)ccc3[C@H]1N(C1CCCCC1)C(=O)c1cc(OC)ccc12	.	.	.	.	2	2.1µM*
CCN(CC)c1ccc(N=Cc2c(O)n(CCc3ccc(OC)c(OC)c3)c(=O)[nH]c2=O)cc1	?	7.1µM*	?	0%	-1	0%
Cc1ccc(/C=C2/C(=O)NC(=O)N(Cc3ccc(F)cc3)C2=O)o1	.	.	35µM*	-1%	.	.
Cc1cccc(-c2nc(CN3C(=O)CN=C(c4ccccc4)c4ccccc43)c(C)o2)c1	-12%	?	.	.	.	.
CCOC(=O)[C@]12Cc3cc(Cl)ccc3[C@H]1N(C)C(=O)c1cc(OC)ccc12	.	.	.	.	-2	11µM*
C[C@@]12CCC(OS(=O)(=O)O)C[C@@H]1CCC1C2CC[C@]2(C)C(=O)CCC12 (some centres not stated)	-14%	.	30%	.	.	.
CCOC(=O)c1ccc(N2C(=O)CC(N3CCC(O)(c4ccc(Br)cc4)CC3)C2=O)cc1 (configuration not stated)	-7%	50µM*	6%	2%	-1	0%
Cc1ccc(N2C(=O)NC(=O)/C(=C/c3ccc(OC(=O)c4cccs4)cc3)C2=O)cc1	?	13µM*	45µM*	-2%	-2	9.5µM*

From PubChem
